Among all 6,200 compounds or so, about 2,900 (47%) were called active. Cut-off read from the data, not from the text of the source: active = inhibition above about 50%; inactive = the rest. The set was probably picked from earlier hits. The list shows a part of the results.
Test: Mycobacterium tuberculosis growth inhibition, primary screen (AID 1259343)
Settings: inhibition: at 10 µM, hits give high values; outcome: 10 uM

SMILES | inhibition
O=C(c1ccc(-c2ccccc2)cc1)C1CCCN(Cc2ccncc2)C1 (configuration not stated) | inactive
Nc1ccc(-c2nc3cc(Cl)ccc3o2)cc1 | 90.3% (active)
O=C(/C=C/c1ccc(O)cc1)c1ccccc1O | 47.6% (inactive)
O=C1CCCC(=NNC(=S)NC2CCCCC2)C1 | 55.2% (active)
FC(F)(F)COCCCn1nnc(-c2ccsc2)n1 | 79.5% (active)
c1ccc2[nH]c(-c3ccc(OCc4nc(CC5CC5)no4)cc3)nc2c1 | 10.7% (inactive)
COc1cc(NC(=O)CNCCN2CCOC2=O)ccc1Cl | 55.3% (active)
Cc1ccc(NS(=O)(=O)c2cccc(C(F)(F)F)c2)c([N+](=O)[O-])c1 | 77.1% (active)
Cc1nc(N2CCCC(C)C2)c2cnn(-c3ccc(F)cc3)c2n1 (configuration not stated) | 23.5% (inactive)
CCOc1ccc(NC(=O)c2ccc(Br)s2)cc1 | 8.86% (inactive)
N#Cc1ccc(NC(=O)NCc2ccn(-c3ccccc3)n2)cc1 | 32.1% (inactive)
O=C(CN(Cc1ccccc1)C(=O)c1ccc(Cl)c(Cl)c1)Nc1cc(-c2ccccc2)nn1-c1ccc(F)cc1 | -13.3% (inactive)
COc1ccc(OC)c(Nc2nc(Cl)nc(Nc3cc(OC)ccc3OC)n2)c1 | 1.76% (inactive)
O=C1/C(=C/c2ccc(O)cc2)C(N2CCOCC2)=NN1c1ccc([N+](=O)[O-])cc1 | 36.6% (inactive)
COc1ccc(-c2nc(C=CC(=O)N3CCCC4CCCCC43)cs2)cc1 (configuration not stated) | 62.1% (active)
c1ccc(-c2nc(NCCc3ccccn3)c3ccccc3n2)cc1 | -27% (inactive)
Cc1nc(C)c(-c2ccc(SCc3c(F)cccc3Cl)nn2)s1 | 69.8% (active)
CN1CCC(=C2c3ccccc3Sc3ccccc32)CC1 | 60.1% (active)
O=[N+]([O-])c1ccc(Cl)c(S(=O)(=O)Oc2cccc3ccccc23)c1 | 20.7% (inactive)
Cc1sc2ncnc(SCC(=O)c3ccc(Cl)s3)c2c1C | 13.9% (inactive)
CC(c1ccccc1)N1CCN(c2ccc([N+](=O)[O-])cc2)CC1 (configuration not stated) | 56.5% (active)

SMILES | inhibition
Nc1ccc(-n2cnc3ccccc32)cc1 | 90.2% (active)
O=C(Nc1ccc(-c2ccco2)cc1)C1CCCN(C(=O)CCN2CCCO2)C1 (configuration not stated) | 82.8% (active)
O=C(CSc1nnc(SCC(=O)NC2CCCC2)s1)NC1CCCC1 | -2.28% (inactive)
CC(C)c1cc(=O)[nH]c(-n2nc(-c3cccs3)cc2NC(=O)c2cccc(F)c2)n1 | 99.2% (active)
CCNC(=O)c1cc(N2CCC(c3ccc(OC)cc3)C2)ccn1 (configuration not stated) | -14.2% (inactive)
CCOc1ccc(C2C(c3nc4ccccc4s3)=C(O)C(=O)N2c2cc(C)on2)cc1OC (configuration not stated) | 46.5% (inactive)
Cc1ccc(F)c(OCc2nc(Cc3ccccc3F)no2)c1F | 81.3% (active)
CC(C)(C)C(=O)/C=c1/[nH]c(=O)/c(=C/c2ccc(F)c(Br)c2)s1 | 101% (active)
Cc1cc(C(=O)O)n2nc(-c3ccc(Cl)cc3)cc2n1 | 76.7% (active)
Cc1ccc(-n2ncc3c(C4CC4)nn(C)c(=O)c32)cc1C | 47.4% (inactive)
c1ccc(-c2noc(CCCc3c[nH]c4ccccc34)n2)cc1 | 71.6% (active)
O=C(c1ccc(Oc2ccccc2)cc1)C1CCCN(C(=O)c2cnsn2)C1 (configuration not stated) | 64.4% (active)
CC(NC(=O)c1ccc(C(F)(F)F)cc1)c1ccco1 (configuration not stated) | 62.5% (active)
O=C(NN=Cc1ccc(O)cc1)c1cc(-c2ccc(Cl)cc2Cl)n[nH]1 | 85.8% (active)
CNc1cccc(-c2ccc(O)cc2)n1 | 33.6% (inactive)
CCNC(=O)c1ccccc1OCc1cccc(Br)c1 | 19.8% (inactive)
CN(C)S(=O)(=O)Oc1ccc(C(=O)c2ccccc2)cc1 | 51.1% (active)
COc1ccc(N(C)S(=O)(=O)c2ccc(OC)c(N3CCN(C(=O)C4CCC4)CC3)c2)cc1 | -12.6% (inactive)
NC(N)=NCCCCN=C(N)N | 0.43% (inactive)
Cc1cc(C)c(-c2nc3cc(NC(=O)c4cccs4)ccc3o2)c(C)c1 | 42.8% (inactive)
O=C(Nc1ccc(Oc2ccccc2F)cc1)C1CCN(C(=O)CCc2ccccc2)CC1 | 90.6% (active)

SMILES | inhibition
CC1CCN(S(=O)(=O)N2CC=C(c3c[nH]c4ccccc34)CC2)CC1 | 29.2% (inactive)
O=C(CCc1ccccc1)C1CCCN(Cc2nc(CC3CC3)no2)C1 (configuration not stated) | inactive
O=S(=O)(CCCOc1ccc2c(c1)OCO2)NC1CCCCC1 | 99.2% (active)
COc1ccc(Cn2c(C3CCCCC3)nc3oc4ccccc4c(=O)c3c2=O)cc1 | -20.8% (inactive)
Cc1cccc(C(=O)Nc2cc(C3CC3)nn2-c2nc(C)c(C)c(=O)[nH]2)c1 | 99.3% (active)
COC(=O)C(C)OC(=O)c1c[nH]c2cc(Br)c(Br)cc12 (configuration not stated) | 24.9% (inactive)
O=S(=O)(NN=C1c2ccccc2-c2ccccc21)c1ccccc1 | -15.8% (inactive)
CCCCNC(=S)N1CC2(C)CC1CC(C)(C)C2 (configuration not stated) | 90.3% (active)
COc1cccc(CC(=O)Nc2ccc3c(c2)CCC3)c1 | -43.3% (inactive)
COc1ccc(NC(=O)CCc2ccccc2C#N)cc1 | 27.5% (inactive)
Cc1nc(-c2cc(Br)cs2)sc1C(=O)O | 19.5% (inactive)
CCOc1ccc(-c2ccc(=O)n(Cc3cc(C)ccc3C)n2)cc1 | -12.8% (inactive)
Cc1ccc(OCc2cc(C(=O)N3CCCC3c3nc4ccccc4s3)no2)cn1 (configuration not stated) | 81.4% (active)
CC(C)(C)c1ccc(C(=O)N2CCC2(C)C(=O)Nc2cccc3c2CCCC3)cc1 (configuration not stated) | 0.45% (inactive)
Cc1nc2cc(NC(=O)C(C)Oc3ccc(Cl)cc3)ccc2o1 (configuration not stated) | -4.42% (inactive)
CCOC(=O)CNC(=O)CSc1ncnc2c1nnn2-c1ccc(OC)cc1 | -7.53% (inactive)
CN(C1CCCCC1)S(=O)(=O)NC1COc2ccccc21 (configuration not stated) | 37.8% (inactive)
Cc1ccn2c(=O)nc(SCCc3ccccc3)nc2c1 | 88.3% (active)
Clc1cccc(COc2ccc3c(C4CC4)noc3n2)c1 | 76.8% (active)
CCOC(=O)c1ccc(NC(=O)CN2CCOC(C)C2)cc1 (configuration not stated) | 92% (active)
